Bioassay records (PubChem BioAssay)
Compounds with a hit are over-represented: about 10% of the library has one in this group of screens.
LMNA splice mod = qHTS Assay for Modulators of Lamin A Splicing; HeLa LMNA splicing GFP/RFP minigene ratio, 48 h; Potency, µM (doses to about 46.1 µM), for inactives: at the top dose ratio change, negative = inhibition, hits mostly inhibitors; actives 0.01% (n = 200,000); AID 1487, 2009; active means well fitted inhibition curve with a large enough effect in the signal ratio, with a control signal flat, not every such curve was filed as active; inconclusive means small, poorly fitted or top-dose-only effect, or effect the other way, or a change in a side signal; the % refers to the signal ratio; further: potency means the concentration at half of the fitted maximal effect
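S3 HeLa cells stably expressing lamin A-EGFP splicing minigene plus DsRed2, 600 cells/well, 48 h compound exposure at 37C. Laser-scanning cytometry; analysed as GFP (500-530 nm)/RFP (575-640 nm) total intensity ratio; 0.5% DMSO vehicle.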
ALOX12 inhib = qHTS Assay for Inhibitors of 12-hLO (12-human lipoxygenase); Polyunsaturated fatty acid lipoxygenase ALOX12 (Homo sapiens), P18054; purified 12-hLO, xylenol orange hydroperoxide absorbance; Potency, µM (series often up to 57.1 µM), for inactives: top-dose activity change, negative = inhibition, actives largely listed as inhibitors; actives 0.12% (n = 150,000); AID 1452, 2008; active means well fitted inhibition curve with a large enough effect; inconclusive means small, poorly fitted or top-dose-only effect; further: potency means the concentration at half of the fitted maximal effect; nearly all actives have a fitted effect of over 55% in size
Target sequence (P18054 whole entry, looked up): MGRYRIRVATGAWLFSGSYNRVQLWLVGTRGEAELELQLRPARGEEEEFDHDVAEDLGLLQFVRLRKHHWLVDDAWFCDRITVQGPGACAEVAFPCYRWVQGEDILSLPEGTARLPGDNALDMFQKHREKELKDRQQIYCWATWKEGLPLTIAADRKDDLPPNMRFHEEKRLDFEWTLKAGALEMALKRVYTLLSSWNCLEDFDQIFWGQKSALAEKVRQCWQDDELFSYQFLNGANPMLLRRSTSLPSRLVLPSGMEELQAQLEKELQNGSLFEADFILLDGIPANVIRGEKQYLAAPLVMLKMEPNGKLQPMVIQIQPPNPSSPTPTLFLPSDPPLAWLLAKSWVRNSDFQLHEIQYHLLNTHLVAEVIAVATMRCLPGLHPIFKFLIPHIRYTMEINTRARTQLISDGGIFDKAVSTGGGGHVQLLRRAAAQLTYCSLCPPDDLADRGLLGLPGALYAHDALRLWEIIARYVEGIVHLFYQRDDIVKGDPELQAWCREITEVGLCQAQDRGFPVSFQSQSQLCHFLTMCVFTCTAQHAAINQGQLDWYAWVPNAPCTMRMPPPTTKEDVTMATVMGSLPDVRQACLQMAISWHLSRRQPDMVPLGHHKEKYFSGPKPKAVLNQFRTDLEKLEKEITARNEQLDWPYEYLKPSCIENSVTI
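150 nM 12hLO, 25 mM Hepes pH 7.0 + 0.01% Triton X-100; cpd preinc 15 min RT; 40 uM arachidonic acid, 30 min RT; Fe-XO 30 min; A573/A405 ratio as read-out.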
PNC assembly inh = High Content Assay for Compounds that inhibit the Assembly of the Perinucleolar Compartment | PC3M PTB-GFP, PNC prevalence imaging, 16 h; hits give low values | activity change (PNC), negative = inhibition, % at 10 µM | actives 3.1% (n = 140,000);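 active means readout at or below -70, meaning at least 70% loss of cells showing the perinucleolar compartment, a nuclear body marking cancer cells; inconclusive means readout between -30 and a set limit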;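 further: plate controls were DMSO wells for no effect and camptothecin positive control wells for full effect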
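PC3M cells stably expressing PTB-GFP, 750–1000 cells/well, treated 16 h at 37 °C with compound (23 nl of library stock), in duplicate. After paraformaldehyde fixation and Hoechst stain, imaged at 20x; PNC prevalence scored by image analysis.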
ALDH1A1 inh = qHTS Assay for Inhibitors of Aldehyde Dehydrogenase 1 (ALDH1A1). Purified ALDH1A1, NADH fluorescence, propionaldehyde substrate. Aldehyde dehydrogenase 1A1 (Homo sapiens), P00352. Potency, µM (series often up to 75.3 µM), for inactives: at the highest dose activity, negative = inhibition, usual class: inhibitors. actives 7.3% (n = 220,000);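 further: potency means the concentration at half of the fitted maximal effect; plate controls were no enzyme wells and a reference inhibitor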
HPGD block = qHTS Assay for Inhibitors of HPGD (15-Hydroxyprostaglandin Dehydrogenase); purified HPGD, NADH fluorescence kinetic, PGE2 substrate; actives 4.3% (n = 150,000); 15-hydroxyprostaglandin dehydrogenase [NAD(+)] (Homo sapiens), P15428; Potency, µM, for the others: at the top dose activity change, negative = inhibition, usual class: inhibitors; further: potency means the concentration at half of the fitted maximal effect
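NADH formation kinetics: reaction with 30 uM PGE2 and 1 mM NAD+ (final), 20 nM enzyme, Tris-HCl pH 8 with Tween 20, after 15 min compound preincubation at room temperature. Fluorescence change, last versus first of five reads.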
* marks the source's active call; other numbers are inactive results; ? = inconclusive; / = not tested or not shown; [ ] = dose if it differs, or a comment. Unless noted, the call rests on the fitted dose curve; in most records, active means well fitted inhibition curve with a large enough effect (not every such curve was filed as active); inconclusive means small, poorly fitted or top-dose-only effect, or another doubt; inactive means no such curve, though single readings can be large or run the other way. Unless noted, on the % scale 0 is the no-effect control and ±100 the full control effect.

SMILES	LMNA splice mod	ALOX12 inhib	PNC assembly inh	ALDH1A1 inh	HPGD block
COc1cc(/C=N/Nc2nc(N3CCCC3)nc(N3CCCC3)n2)ccc1O	-4%	-6%	?	5%	?
CC1=Nn2c(nnc2C2CCCCC2)SC1	13%	-6%	33	?	28µM*
c1ccc2c(-c3nnc4n3CCCCC4)c[nH]c2c1	-14%	7%	-19	-15%	25µM*
CCc1ccc2c(c1)C(=O)C(=O)N2CC(=O)Nc1ccc(NC(=O)c2ccccn2)cc1	?	/	/	0.22µM*	/
O=C(NCCc1csc(-c2cccnc2)n1)c1cccc(C(F)(F)F)c1	5%[46 µM]	/	/	/	/
NC(=O)CC[C@@H]1NC(=O)[C@H](CO)NC(=O)c2cc([N+](=O)[O-])cc(I)c2NCC[C@@H](C(N)=O)NC(=O)[C@H](Cc2ccc(O)cc2)NC1=O	1%	-4%	29	3.5µM*	-10%
COc1ccc(-c2cc(C(=O)Nc3cc(C)nn3-c3ccccc3)no2)cc1	-6%	0%	19	6%	-18%
CCCc1[nH][nH]c(=O)c1C(c1ccc(Br)cc1)C(C#N)C#N (stereo unspecified)	-4%	-27%	-22	?	20µM*
Cc1cc(=O)c2c(O)c(O)ccc2o1	?	-24%	-3	-7%	-19%
CCOC(=O)C1=C(C)Nc2nnnn2C1c1ccc(OC)c(Br)c1 (stereo unspecified)	?	-7%	-19	-7%	-21%
Cc1oc2c(c1C(=O)Nc1ccc(OC(F)(F)F)cc1)C1=NCCN1C=N2	-3%[46 µM]	/	/	/	/
O=C(OCn1ncc(Cl)c(Cl)c1=O)c1ccccc1Cl	?	0%	56	2µM*	-28%
c1ccc(N2CCN(c3ncnc4c3nc3n4CCCCC3)CC2)cc1	-6%[46 µM]	/	/	/	/
COc1ccc(C(=O)CCN2CCN(c3ccccc3OC)CC2)cc1	/	/	/	0.14µM*	/
Cc1ccc(S(=O)(=O)c2nc(-c3ccccc3)oc2NCc2cccnc2)cc1	19%	-17%	15	28µM*	-19%
CNc1ccnc(-c2c(C)noc2C)n1	-6%	-3%	/	-7%	-14%
O=C(COC(=O)/C=C/c1ccc(Br)o1)Nc1ccccc1F	0%[9.22 µM]	/	/	14µM*	/
O=S(=O)(Nc1ccc(N=Nc2ccccc2)cc1)c1ccccc1	-4%	-14%	-28	9%	?
Fc1ccc(-c2cc(C(F)(F)F)nc(NCc3cccs3)n2)cc1	?	-6%	-113*	?	-29%
Cc1ccccc1CSCCNC(=O)CCSc1ccccc1	3%	-6%	24	7.1µM*	10µM*
CCCn1c(Sc2nc3c(c(=O)[nH]c(=O)n3C)n2CCC)nc2c1c(=O)[nH]c(=O)n2C	6%	-3%	13	-9%	14µM*
COc1ccc(OC)c(S(=O)(=O)NC2CCN(Cc3ccccc3)CC2)c1	-12%	-3%	34	-5%	-8%
C[C@@](O)(CNS(=O)(=O)c1ccccc1)c1ccccc1	/	-2%[11.4 µM]	/	-3%[13.5 µM]	-3%
O=C(Nc1c2c(nc3ccccc13)CCCC2)c1cccc([N+](=O)[O-])c1	-24%	-4%	-9	8%	-4%
C/C(CC(=O)NC(C)(C)C)=N\NC(=O)COc1ccc(C)cc1Br	?	/	/	14µM*	/
SMILES	LMNA splice mod	ALOX12 inhib	PNC assembly inh	ALDH1A1 inh	HPGD block
CCN(CC)S(=O)(=O)c1ccc(N2CCOCC2)c(NC(=O)c2cc(=O)[nH]c3ccccc23)c1	-27%[46 µM]	/	/	14µM*	/
COc1ccc(NS(=O)(=O)/C=C/c2ccccc2)cc1	?	-2%	-16	2.5µM*	-14%
O=C(O)c1cccc(NC(=O)c2ccc3c(c2)C(=O)N(CC2CCCO2)C3=O)c1 (stereo unspecified)	3%	-6%	?	?	-6%
CCc1cccc(N(CC(=O)NCc2ccc(F)cc2)C(=O)c2csnn2)c1	?	/	/	-9%	/
CC(=O)NNC(=O)c1sc(=S)n2c1[nH]c(=O)c1sccc12	-12%[46 µM]	/	/	3.5µM*	/
CCS(=O)(=O)N1CCN(S(=O)(=O)c2ccccc2)CC1	6%	2%	2	1%	-12%
Cc1ccc(Nc2nc(N)nc(CN3CCN(c4ccccc4F)CC3)n2)cc1	-6%	1%	17	32µM*	-11%
CCCOc1ccc(C2C(=O)N(C3CCCCCC3)CC(=O)N2CCC2=CCCCC2)cc1OC (stereo unspecified)	10%[46 µM]	/	/	/	/
CC(=O)C1=C(c2ccccc2)NC(=S)NC1c1cc(Cl)c(OC(C)C)c(Cl)c1 (stereo unspecified)	?	?	3	0.71µM*	-19%
COC(=O)C1=C(C)NC(=O)NC1c1ccc(-c2ccccc2Cl)o1 (stereo unspecified)	/	/	/	10µM*	/
CCOC(=O)N1CCN(C(=O)c2ccc(-n3c(=S)[nH]c4ccccc4c3=O)cc2)CC1	3%	3%	122	7%	-5%
COc1cc(OC)cc(C(=O)NC(=S)Nc2ccc3c4c(cccc24)CC3)c1	-2%	1%	33	7.9µM*	-13%
C/C(CC(=O)Nc1cccc(Cl)c1Cl)=N\NC(=O)c1ccccc1C	-11%[46 µM]	/	/	8.9µM*	/
Cc1cc(NC(=O)C2CCCCC2)ccc1NC(=O)c1ccccc1Cl	1%	2%	29	7%	-10%
CCCCN(CC)S(=O)(=O)c1ccc(C(=O)N=c2sc3cc(NC(C)=O)ccc3n2C)cc1	-9%	2%	34	?	/
CCOc1cccc(=O)c2c(C)n(Cc3ccccc3)c(C)c12	19%[46 µM]	/	/	-12%	/
O=[n+]1c2c(n([O-])c3cc(F)c(F)cc31)CCCC2	17%	0%	8	?	18µM*
CCNc1ccc(Br)cc(C(=O)/C=C/c2ccc(Cl)cc2)c1=O	?	?	40	25µM*	?
CCc1ccccc1NC(=O)c1sc(-n2nc(C)c(Cc3ccc4c(c3)OCO4)c2C)nc1C	17%[46 µM]	/	/	/	/
COc1ccc(-c2coc3cc(O)ccc3c2=O)c(O)c1O	/	-3%	/	8.9µM*	7.1µM*
Cc1cc(C)cc(NC(=O)CN2CCN(c3ncccn3)CC2)c1	1%	3%	-9	?	-14%
COc1ccc(CNC(=O)c2c(-c3cc(Cl)c(OC)c(Cl)c3)noc2C)cc1	5%	-4%	22	0.045µM*	-7%
CCCn1c(/N=C/c2c[nH]c3ccccc23)nc2ccccc21	2%	-24%	31	?	-8%
COc1cc(NC(=O)c2cccs2)c(OC)cc1NC(=O)c1ccco1	-5%	1%	-114*	?	?
COCCOC(=O)C1=C(C)NC(=O)NC1/C=C/c1ccccc1 (stereo unspecified)	0%	-2%	32	-3%	-8%
SMILES	LMNA splice mod	ALOX12 inhib	PNC assembly inh	ALDH1A1 inh	HPGD block
O=C(COc1ccc(Cl)cc1Cl)NNC(=S)NCc1ccco1	29%[46 µM]	/	/	2%	/
Cc1ccc(NC(=O)CSCC(N)=O)cc1C	2%	-3%	28	4%	-1%
Cc1cc(C)n(-c2nc3c(c(=O)[nH]c(=O)n3C)n2Cc2cccc(Br)c2)n1	9%	-5%	-8	0%	16µM*
CCOC(=O)[C@H](CCc1ccccc1)N[C@@H](C)C(=O)N1[C@H](C(=O)O)C[C@H]2CCCC[C@@H]21	?	0%	/	-1%	-4%
Nc1ccc(N2CCOCC2)c2nonc12	-11%[46 µM]	/	/	20µM*	/
COc1ccc(-c2cc(C(F)(F)F)n3nc(C(=O)N4CCCCC4)cc3n2)cc1	-1%	4%	-19	?	?
O=C(N1CCN(c2ccccn2)CC1)C(Cl)(Cl)Cl	?	-3%	?	?	-23%
